Results filed as inconclusive are left out. Calls of active or inactive are those of the source. The call rests on the fitted dose curve; in most records, active means well fitted cell-killing curve with a large enough effect; inconclusive means small, poorly fitted or top-dose-only effect; inactive means flat fitted curve, though single readings scatter.
Assay: Cellular viability qHTS for adrenocortical cancer (ACC) cell line NCI-H295R (AID 1963990); further: nearly all actives have a fitted effect of over 60% in size;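 on activity change, negative = viability loss: 0% = DMSO only wells and -100% = full killing with cytotoxic reference compound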
Conditions: CellTiter-Glo ATP luminescence, 48 h; series mostly up to 46.1 µM; activity change, negative = viability loss: at the top concentration
In short: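 IC50 and maximal efficacy derive from four-parameter logistic modelling of titration curves, with reads scaled between DMSO-only wells (0%) and doxorubicin hydrochloride (100% inhibition). Compounds spanned up to 46 uM over 48 h.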

SMILES	activity change, negative = viability loss	Potency
CC(C)=CCOc1c2occc2cc2ccc(=O)oc12	-26.1% (inactive)	–
O=C(CCCN1CCC(n2c(=O)[nH]c3ccccc32)CC1)c1ccc(F)cc1	-13.2% (inactive)	–
CC(CCc1ccccc1)NC(C)C(O)c1ccc(O)cc1 (stereo not given)	-5.57% (inactive)	–
CN(C)CCc1c[nH]c2ccccc12	-21.7% [at 178 µM] (inactive)	–
CC(O)(CS(=O)(=O)c1ccc(F)cc1)C(=O)Nc1ccc(C#N)c(C(F)(F)F)c1 (stereo not given)	-11.1% (inactive)	–
Cc1ccccc1-n1c(Cn2cnc3c(N)ncnc32)nc2cccc(C)c2c1=O	3.3% (inactive)	–
C[C@@H]1CC[C@H]2[C@@H](C)C(=O)O[C@@H]3O[C@@]4(C)CC[C@@H]1[C@]32OO4	–	inactive
O=c1[nH]c2ccc(Cl)cc2c(N[C@@H]2CN3CCC2CC3)c1-c1nc2ccccc2[nH]1	–	355 nM (active)
O=C(O)C1=CCCN(CCOC(c2ccc(C(F)(F)F)cc2)c2ccc(C(F)(F)F)cc2)C1	-2.17% (inactive)	–
Cc1ncc2n1-c1ccc(Cl)cc1C(c1ccccc1F)=NC2	-19.4% (inactive)	–
